Experimental data: PubChem BioAssay AID1851 (National Center for Advancing Translational Sciences (NCATS), 2009)
About 5,100 (32%) of roughly 16,000 compounds were called active. Another 25% or so got no clear call; they are omitted. The list shows a part of the results. A number with no mark means an inactive call. Calls come from the whole dose curve; as a rule, active = well fitted curve in the direction sought with a large enough effect; inconclusive = small, poorly fitted or top-dose-only effect, or effect the other way; inactive = no such curve, though single readings can be large or run the other way.
% is set by controls: 0 for no effect and ±100 for the full control effect.

These compounds were tested against Cytochrome P450 3A4 (Homo sapiens) (UniProt P08684) (assay: Cytochrome panel assay with activity outcomes). Details: recombinant CYP, pro-luciferin dealkylation, luminescence, p450-cyp3a4; series mostly up to 57.1 µM.
Cytochrome P450 3A4 (Homo sapiens), sequence (P08684 whole entry, looked up): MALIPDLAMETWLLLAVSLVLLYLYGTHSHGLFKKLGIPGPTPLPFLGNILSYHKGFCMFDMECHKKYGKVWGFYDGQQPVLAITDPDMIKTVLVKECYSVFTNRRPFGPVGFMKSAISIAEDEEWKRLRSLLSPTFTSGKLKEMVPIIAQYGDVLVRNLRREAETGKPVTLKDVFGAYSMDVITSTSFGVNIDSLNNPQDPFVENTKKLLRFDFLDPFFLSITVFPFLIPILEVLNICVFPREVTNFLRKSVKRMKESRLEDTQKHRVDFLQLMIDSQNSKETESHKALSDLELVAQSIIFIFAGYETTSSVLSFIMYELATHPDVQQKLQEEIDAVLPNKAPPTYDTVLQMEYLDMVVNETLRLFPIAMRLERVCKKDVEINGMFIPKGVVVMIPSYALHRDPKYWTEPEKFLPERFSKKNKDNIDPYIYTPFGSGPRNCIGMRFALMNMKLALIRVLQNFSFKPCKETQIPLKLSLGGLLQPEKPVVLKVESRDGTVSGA
O=C(NCCc1ccccc1)N1c2ccccc2Sc2ccccc21 was tested, and the AC50 was 14.1 µM (active). In the case of O=C1C2C3C=CC(C3)C2C(=O)N1/N=C/c1cn(Cc2ccc(F)cc2)c2ccccc12 (centres undefined), the AC50 is reported as 2.82 µM (active). For CC1(CCC(=O)OC2CCCCC2)OCCO1, the activity, negative = inhibition was -7.62% [at 11.4 µM]. CC(C)c1nc2oc3ccccc3c(=O)c2c(=O)n1-c1ccccc1 was tested, and the AC50 was “inactive”. In the case of COCc1nnc(NC(=O)c2ccc(S(=O)(=O)N3CCCCCC3)cc2)o1, the AC50 is reported as “inactive”. In the case of CCN(C(=O)CSc1nc2cc(C(=O)OC)ccc2c(=O)n1Cc1ccco1)c1cccc(C)c1, the AC50 is reported as “inactive”. In the case of COc1cc(/C=N/O)cc(Br)c1OCc1cccc(Cl)c1, the AC50 is reported as 14.1 µM (active). With Cc1c(-c2c(C#N)c(N)nc3c2CCCCCC3)cnn1C the AC50 was 7.94 µM (active). With COc1ccccc1CNc1ncnc2ccc(-c3ccc(N(C)C)cc3)cc12 the AC50 was 2 µM (active). For CCN(c1ccccc1)S(=O)(=O)c1ccc(NC(=S)NC(=O)c2ccc(Br)o2)cc1, the AC50 was “inactive”. CCN1CCN(CCC(=O)Nc2cccc(OC)c2)CC1 was tested, and the AC50 was “inactive”. In the case of NC(=O)C1(N2CCCCC2)CCN(C(=S)Nc2ccc(Cl)cc2)CC1, the AC50 is reported as “inactive”. For Cc1cccc(CNc2nc(-c3cccc(NS(C)(=O)=O)c3)nc3ccccc23)c1, the AC50 was 5.01 µM (active). For Cc1nc(NC(=O)c2ccccc2)sc1-c1csc(Nc2cccc(Cl)c2)n1, the AC50 was 10 µM (active). For C/C(=N/NS(=O)(=O)c1ccc(C)cc1)c1cccc(NC(=O)c2cccc(Cl)c2)c1, the AC50 was 1.41 µM (active). With Cc1c(C(=O)Nc2nccs2)sc2nc(-c3cccs3)cc(C(F)(F)F)c12 the AC50 was 14.1 µM (active). For CC(C)=CCC/C(C)=C/CO/N=C1/[C@H]2O[C@@H]2[C@@H](O)[C@H]2[C@H]1CCn1c(=O)n(-c3ccccc3)c(=O)n12, the activity, negative = inhibition was -17.8% [at 11.4 µM]. CCOC(=O)CSc1nc2ccccc2c(=O)n1CC1CCC(C(=O)NCc2ccco2)CC1 (centres undefined) was tested, and the AC50 was 5.01 µM (active). For c1ccc2sc(SCCSc3nc4ccccc4s3)nc2c1, the activity, negative = inhibition was 14.9% [at 11.4 µM]. CCCc1ncc(C[n+]2ccccc2C)c(N)n1 was tested, and the AC50 was “inactive”. O=C(O)CC1(C(=O)O)CCCCC1 gave an activity, negative = inhibition of -15.2% [at 11.4 µM]. In the case of CCCNC(=O)c1c(C)cc(=O)oc1C, the AC50 is reported as “inactive”. For CN(C)c1ccc(-c2cncnc2Nc2ccc(F)cc2)cc1, the AC50 was 0.794 µM (active). In the case of Nc1ccc(S(=O)(=O)Nc2ccccn2)cc1, the activity, negative = inhibition is reported as -11.6% [at 25.6 µM]. For CCCS(=O)(=O)N1CCN(CC2CC=CCC2)CC1 (centres undefined), the AC50 was “inactive”. For COc1ccc(C(=O)c2ccccc2)c(O)c1, the AC50 was “inactive”. With CCOC(=O)CSc1nnc(CNC(=O)c2ccc(OC)cc2)n1C1CCCCC1 the AC50 was 2 µM (active). With O=C(Cc1cccs1)N/N=C/C(Br)=C/c1ccccc1 the AC50 was “inactive”. In the case of CC(=O)NNC(=O)C(O)(c1ccccc1)c1ccccc1, the AC50 is reported as “inactive”. Compound O=C(O)[C@H]1[C@H](C(=O)O)[C@H](C(=O)O)C[C@@H]1C(=O)O has an activity, negative = inhibition of -3.42% [at 11.4 µM]. O=C(N/N=C/c1ccncc1)c1cc2c(ccc3ccccc32)o1 was tested, and the AC50 was 1.41 µM (active). With CCCCCCc1nc2ccccc2c(=O)n1NC(=O)c1c(O)c2c(n(CC(C)C)c1=O)CCCC2 the activity, negative = inhibition was 10% [at 2.29 µM]. In the case of CCOC(=O)c1cn(-c2nc(-c3ccc(Cl)cc3)cs2)c2c(F)c(N3CC(C)OC(C)C3)c(F)cc2c1=O (centres undefined), the AC50 is reported as “inactive”. With O=S(=O)(c1ccccc1)c1cnn2c(C(F)(F)F)cc(-c3ccccc3)nc12 the AC50 was “inactive”. In the case of O=C1C2C3C=CC(C3)C2C(=O)N1/N=C/c1cn(Cc2ccccc2)c2ccccc12 (centres undefined), the activity, negative = inhibition is reported as -22.4% [at 11.4 µM]. In the case of CCCCn1c(NCc2ccccc2NS(=O)(=O)c2ccc(C)cc2)nc2ccccc21, the AC50 is reported as 3.55 µM (active). With COc1ccc2c(c1)c(CC(=O)OCC(=O)O)c(C)n2C(=O)c1ccc(Cl)cc1 the AC50 was “inactive”. In the case of CN(C(=O)COc1cccc(Br)c1)C1CCS(=O)(=O)C1 (centres undefined), the AC50 is reported as “inactive”. COn1c(SCc2cccc(Cl)c2)nc2ccccc2c1=O was tested, and the AC50 was “inactive”. With c1ccc2c(N3CCNCC3)nc(-c3ccc4c(c3)OCO4)nc2c1 the AC50 was 7.94 µM (active). With CC(=O)/C=C/c1ccc2ccccc2n1 the AC50 was “inactive”. In the case of CC(C)(CC(=O)N1CCN(c2ccc(Cl)cc2)CC1)CC1=NS(=O)(=O)c2ccccc2N1, the AC50 is reported as 2.51 µM (active). With Cc1cc(NCc2ccccn2)ccc1Br the AC50 was 12.6 µM (active). In the case of O=C(Cn1nnc(-c2ccccc2)n1)OCc1ccccc1, the AC50 is reported as “inactive”. For Fc1ccc(C(OCCCc2cnc[nH]2)c2ccc(F)cc2)cc1, the AC50 was 0.794 µM (active). CC(C)(C)N(NC(=O)Nc1ccccc1)C(=O)c1ccccc1Cl was tested, and the AC50 was 14.1 µM (active). Compound Cc1ccc(NC(=O)CCC(=O)NNC(=O)c2cccs2)c(C)c1 has an activity, negative = inhibition of -1.38% [at 2.29 µM]. With C/C(CCN1CCCCc2nc(C)c(C)cc21)=N\O[C@@H](C)c1cc(-c2c(C)cc(C)cc2C)no1 the AC50 was 3.98 µM (active). Work on Cc1sc2ncnc(OCC(=O)NC(C)C)c2c1C yielded an activity, negative = inhibition of 0.697% [at 11.4 µM]. In the case of CCCc1nnc(SCC(=O)N2CCCCC2)n1CCCOC, the AC50 is reported as “inactive”. C#CCCCO/N=C1/C[C@@H](O)[C@@H](O)[C@@H]2[C@@H]3C(=O)N(C4CCCCC4)C(=O)[C@H]3CC[C@@H]12 was tested, and the AC50 was 3.16 µM (active). O=C(CSc1ncnc2nc[nH]c12)c1ccccc1 was tested, and the activity, negative = inhibition was -16.5% [at 11.4 µM]. Cc1cccc(C(CC(=O)N2CCCC2)c2ccccc2)c1O (centres undefined) was tested, and the AC50 was 2.51 µM (active). For CC1Cc2ccccc2N1C(=O)Cn1cc([N+](=O)[O-])cn1 (centres undefined), the AC50 was “inactive”. In the case of O[C@]1(c2ccccc2)c2ccccc2NC2=NCCN21, the activity, negative = inhibition is reported as 3.31% [at 11.4 µM]. In the case of CC(C)(C)NC(=O)C(Cc1ccccc1)NS(=O)(=O)c1ccc2c(c1)CCC(=O)N2 (centres undefined), the AC50 is reported as 3.16 µM (active). CC(C)CN1CC2(CCN(C(=O)c3cccc(F)c3)CC2)C1 was tested, and the AC50 was “inactive”. In the case of Cc1nc(S(=O)(=O)N(C)c2ccccc2)c(C#N)c(C)c1Cl, the AC50 is reported as “inactive”. CC(c1ccccc1C(O)c1ccccc1)N(C)C (centres undefined) was tested, and the AC50 was “inactive”. COC(=O)Nc1nc2ccc(SC(C)C)cc2[nH]1 was tested, and the activity, negative = inhibition was 7.47% [at 25.6 µM]. With NC1(C(=O)O)C[C@@H](C(=O)O)[C@H](C(=O)O)C1 the AC50 was “inactive”. CCOc1ccc(C(CC(=O)O)NC(=O)COc2ccccc2)cc1 (centres undefined) was tested, and the AC50 was “inactive”. With CC(C)Oc1ccc(CSC(=N)N)cc1 the AC50 was “inactive”. NC1CCN(c2cccc(Cl)n2)CC1 was tested, and the AC50 was “inactive”. O=C(Nc1cccc2ccccc12)/C(=C/c1ccc([N+](=O)[O-])cc1)NC(=O)c1ccccc1 was tested, and the AC50 was 1.12 µM (active). In the case of COc1cc(OC)c(C#N)c(S(=O)(=O)Cc2ccccc2)c1, the AC50 is reported as 25.1 µM (active). For O=[N+]([O-])c1cccc2c(Br)[nH]nc12, the AC50 was 12.6 µM (active). COc1ccc(N2CC(C(=O)Nc3cc(C)on3)CC2=O)cc1 (centres undefined) was tested, and the AC50 was “inactive”. For Cc1c(NC(=O)CSc2nnc3c4ccccc4n(CCc4ccccc4)c3n2)c(=O)n(-c2ccccc2)n1C, the AC50 was 10 µM (active). O=C1OC2CC3CC1CC(O)(C3)C2 (centres undefined) was tested, and the AC50 was “inactive”. O=C(NCC1CCCO1)C(c1cccnc1)N(C(=O)Cc1cccs1)c1cccnc1 (centres undefined) gave an activity, negative = inhibition of -17.2% [at 2.29 µM]. Work on CCN1C(=O)[C@H]2[C@H]3[C@H](O)[C@H](O)C/C(=N/OCC(C)C)[C@H]3CC[C@@H]2C1=O yielded an activity, negative = inhibition of 19.2% [at 11.4 µM]. For CN(CCO)c1nc(N)c2c(N)nc3c(c2c1C#N)CC(=O)N3C1CCCC1, the AC50 was 10 µM (active). O=C(O)/C=C\c1c2ccc(=O)c(O)c-2oc2c(O)c(O)ccc12 showed an activity, negative = inhibition of -22.7% [at 11.4 µM]. For NC(=NCc1ccccc1)NC(=O)c1nc(Cl)c(N)nc1N, the AC50 was “inactive”. With CC(C)(C)C1CCc2c(C(=O)N/N=C/c3cccs3)csc2C1 (centres undefined) the activity, negative = inhibition was 5.34% [at 2.29 µM]. COCCCn1nnnc1SCC(=O)N1CCCC1 was tested, and the AC50 was “inactive”. CCCOc1ccc(C(=O)NNC(=S)NC(=O)CC)cc1 was tested, and the activity, negative = inhibition was -8.65% [at 2.29 µM]. CC12CC(NC(=O)N1c1cccc(C(=O)NCc3ccccc3)c1)c1ccccc1O2 (centres undefined) was tested, and the AC50 was “inactive”. CCCNC(=O)OC[C@@H]1O[C@H](CCO/N=C(\C)CCN2CCc3nc(CC)c(CC)cc3C2)C=C[C@@H]1Oc1ccc(OC)cc1 was tested, and the AC50 was 3.98 µM (active). For Cc1cccc(CNc2cc(-c3cccc(C#N)c3)ncn2)c1, the AC50 was 7.94 µM (active). For CCOc1ccc(C2=[N+]([O-])C(C)(C)N(O)C2(C)C)cc1, the AC50 was “inactive”. COc1cccc(-n2ccnc2SCC(=O)Nc2nccs2)c1 was tested, and the AC50 was 3.55 µM (active). In the case of NS(=O)(=O)c1cc2c(cc1Cl)N[C@@H](C(Cl)Cl)NS2(=O)=O, the AC50 is reported as “inactive”. With CCCCCCCCCCCCCCCC[N+](C)(C)CCN(Cc1ccc(OC)cc1)c1ncccn1 the AC50 was “inactive”. For CCN(CC)S(=O)(=O)N1CCC(C(=O)NCc2ccc(C)cc2)CC1, the AC50 was 11.2 µM (active). With O=S(=O)(c1ccccc1)N1CCC2(CCCN(C(c3ccccc3)c3ccccc3)C2)CC1 the AC50 was 2 µM (active). CCN(CC)Cc1c(O)c(Cl)cc2c3c(c(=O)oc12)CCCC3 was tested, and the AC50 was “inactive”. Cc1ccc2[nH]c(=O)c(NC(N)=S)nc2c1 was tested, and the AC50 was “inactive”.
